IL-1B inflam inh: qHTS for Inhibitors of Inflammasome Signaling: IL-1-beta AlphaLISA Primary Screen. THP-1 LPS/ATP IL-1B secretion, AlphaLISA, 16 h; active compounds read low. activity change, % at 57.5 µM. hit rate 4.7% among 360,000; in the data active = activity change below about -50%; inconclusive = mostly about -30% to -49%
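THP-1 cells pretreated 1 hr with compounds (up to 57.5 uM final), then stimulated with LPS (250 ng/mL final) plus ATP (1.25 mM final); secreted IL-1B measured by AlphaLISA after 16 hr, decreased signal indicating inhibition.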
HepG2 tox-1: qHTS for Inhibitors of TGF-b: Cytotox Counterscreen. Potency, µM (series often up to 46.1 µM), most hits filed as cytotoxic. HepG2 CAGA-GFP viability, ATP luminescence, 18 h. hit rate 0.76% among 410,000. AID 588856, 2011
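CellTiter-Glo luminescence gave cytotoxicity after 18 hours at 37 degrees C. The cells were HepG2 CAGA-GFP in 1% FBS DMEM, stimulated with 500 pg/mL TGF-beta after compound addition. %Activity was normalised to no-cell wells (complete cell-killing) and DMSO (no toxicity), and curves were fitted and classified.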
TGFb SMAD3 inh: qHTS for Inhibitors of TGF-b. hit rate 1.2% among 410,000. Potency, µM (highest dose often 46.1 µM), actives largely listed as inhibitors. HepG2 CAGA-GFP TGF-b/SMAD3 reporter, GFP fluorescence, 18 h; TGF-beta stimulated, 500 pg/mL final; also: nearly all actives have a fitted effect of over 65% in size
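Per well, imaged GFP fluorescence of HEPG2 CAGA-GFP cells gives the signal; cells get compound, then TGF-beta (500 pg/mL final), 18 h at 37 degrees C; %Activity versus -TGF-beta and +DMSO controls.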
DT40 TDP1 CPT: qHTS for Inhibitors of human tyrosyl-DNA phosphodiesterase 1 (TDP1): qHTS in cells in presence of CPT | chicken DT40 Tdp1-/-;hTDP1 cells + 20 nM CPT, ATP luminescence, 48 h | Potency, µM (titrated, usually from 46.2 µM), hits mostly inhibitors | hit rate 12% among 420,000; also: nearly all actives have a fitted effect of over 55% in size
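Chicken DT40 Tdp1-/- cells complemented with human TDP1, 400 cells/well, exposed to compounds plus 20 nM camptothecin for at least 48 h at 37 C; viability read as ATP content by CellTiter-Glo luminescence.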
S-ASM inh: Inhibitors of Secretory Acid Sphingomyelinase (S-ASM): qHTS; placental ASM, HMU-PC fluorogenic substrate, 60 min; Potency, µM (doses to about 57.5 µM), hits mostly inhibitors; Sphingomyelin phosphodiesterase (Homo sapiens), P17405; hit rate 0.006% among 340,000
Target sequence (P17405 47-631 limits assumed): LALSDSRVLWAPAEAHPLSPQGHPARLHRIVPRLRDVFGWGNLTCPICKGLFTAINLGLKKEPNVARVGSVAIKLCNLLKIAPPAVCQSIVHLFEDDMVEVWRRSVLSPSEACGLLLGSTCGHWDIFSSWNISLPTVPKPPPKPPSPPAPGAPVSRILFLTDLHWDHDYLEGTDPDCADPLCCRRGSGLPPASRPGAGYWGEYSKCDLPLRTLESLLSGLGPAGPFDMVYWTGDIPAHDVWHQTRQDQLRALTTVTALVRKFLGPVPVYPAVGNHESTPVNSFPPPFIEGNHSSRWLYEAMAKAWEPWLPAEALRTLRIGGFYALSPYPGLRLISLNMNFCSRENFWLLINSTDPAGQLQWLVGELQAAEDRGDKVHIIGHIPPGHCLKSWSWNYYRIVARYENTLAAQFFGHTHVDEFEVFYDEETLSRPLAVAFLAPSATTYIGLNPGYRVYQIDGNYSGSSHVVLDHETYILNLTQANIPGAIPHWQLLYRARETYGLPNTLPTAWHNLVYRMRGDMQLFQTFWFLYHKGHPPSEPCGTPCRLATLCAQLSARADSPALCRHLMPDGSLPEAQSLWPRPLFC
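Steps: dispense placental human ASM, pin compound, wait 10 min at room temperature, add HMU-PC0 substrate at 9 uM final, incubate 60 min at 37 °C, add stop solution raising pH to 10, read fluorescence.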
TDP1 cell noCPT: qHTS for Inhibitors of human tyrosyl-DNA phosphodiesterase 1 (TDP1): qHTS in cells in absence of CPT; hit rate 15% among 420,000; DT40 Tdp1-/- hTDP1 cells, no CPT, ATP luminescence, 48 h; Potency, µM (highest dose often 46.2 µM), most hits filed as inhibitors; also: nearly all actives have a fitted effect of over 55% in size
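Readout: luminescence from CellTiter-Glo after 30 min in the dark at RT. Cells: DT40 Tdp1-/- with stable hTDP1, 400/well. Exposure: compounds alone, ≥48 hr, 37 °C.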
TGFb confirm: qHTS for Inhibitors of TGF-b: Confirmation of Cherry Picks; AID 720534, 2013; Potency, µM (highest dose often 46.1 µM), hits mostly inhibitors; hit rate 63% among 1,600; HepG2 CAGA-GFP TGF-b reporter, GFP fluorescence, 18 h; cells stimulated with TGF-beta, 500 pg/mL; shares compounds with TGFb SMAD3 inh; also: nearly all actives have a fitted effect of over 65% in size
HepG2 tox-2: qHTS for Inhibitors of TGF-b: Cytotox Counterscreen for Cherry Picks; hit rate 27% among 1,600; AID 720535, 2013; HepG2 CAGA-GFP viability, ATP luminescence, 18 h; cells stimulated with TGF-beta, 500 pg/mL; Potency, µM (series often up to 46.1 µM), usual class: inhibitors; shares compounds with TGFb SMAD3 inh; also: nearly all actives have a fitted effect of over 70% in size
CCL64 TGFb inh: qHTS for Inhibitors of TGF-b: CCL64 Cells Orthogonal Assay for Cherry Picks; hit rate 41% among 1,600; shares compounds with TGFb SMAD3 inh; AID 720536, 2013; CCL64 CAGA-GFP reporter, TGF-b stimulated, GFP fluorescence, 18 h; Potency, µM (doses to about 46.1 µM), hits mostly inhibitors; also: nearly all actives have a fitted effect of over 65% in size
COP TGFb inh: qHTS for Inhibitors of TGF-b: Hit Validation in HepG2 Cells using COP promoter; shares compounds with TGFb SMAD3 inh; HepG2 COP-GFP TGF-b reporter, GFP fluorescence, 18 h; cells stimulated by added recombinant TGF-beta; Potency, µM (top dose mostly 46.1 µM), actives largely listed as inhibitors; hit rate 3% among 1,600; AID 720537, 2013; also: nearly all actives have a fitted effect of over 70% in size
Numbers stand for hits; . = inactive; ? = inconclusive; / = no result given; ! = not active in a repeat. Hits are enriched below; roughly 19% of the tested compounds scored in any of these assays. Unless noted, calls follow the shape of the dose curve; as a rule, active = well fitted curve in the direction sought with a large enough effect; inconclusive = small, poorly fitted or top-dose-only effect, or another doubt; inactive = no such curve, though single readings can be large; an effect the other way counts as inactive or inconclusive.

SMILES	IL-1B inflam inh	HepG2 tox-1	TGFb SMAD3 inh	DT40 TDP1 CPT	S-ASM inh	TDP1 cell noCPT	TGFb confirm	HepG2 tox-2	CCL64 TGFb inh	COP TGFb inh
Cc1cccc(N2CCN(Cc3ccc([N+](=O)[O-])o3)CC2)c1C	.	.	.	.	.	.	/	/	/	/
COC(=O)c1ccc(CNC(=O)CSc2nnc(COc3ccccc3)n2C)o1	.	.	?	.	.	.	.	.	.	.
COc1ccc(C(=O)Nc2nccs2)cc1[N+](=O)[O-]	.	.	.	.	.	.	/	/	/	/
COC(=O)c1ccc(Cn2c(C)c(C(=O)NCc3ccc(Cl)c(Cl)c3)sc2=O)o1	.	.	12.6µM	?	/	20.6µM	23.1µM	.	.	.
CCOc1ccc(NC(=O)CN(C)C(=O)CSCc2cccc(C)c2)cc1OCC	.	.	.	.	.	.	/	/	/	/
O=c1c2ccccc2nc(/C=C/c2ccc([N+](=O)[O-])o2)n1CCCO	-111	3.2µM	5.6µM	0.58µM	.	1.2µM	3.3µM	6.5µM	5.8µM	?
COc1ccc(C[C@H](N)C(=O)N[C@H]2[C@@H](O)[C@H](n3cnc4c(N(C)C)ncnc43)O[C@@H]2CO)cc1	-90.0	.	3.16µM	.	.	8.2µM!	5.17µM	2.06µM	2.91µM	?
O=C(NCc1ccccc1F)C1CCN(c2nn3cc(-c4ccc(F)cc4)nc3s2)CC1	/	.	.	.	/	.	/	/	/	/
CC1=C(C(=O)Nc2ccccc2)C(c2ccncc2)n2nc(SCc3ccccc3F)nc2N1 (stereo not drawn)	/	.	.	.	/	.	/	/	/	/
FC(F)Oc1ccc(-c2csc(=Nc3cccnc3)n2CC2CCCO2)cc1 (stereo not drawn)	.	.	?	15µM	.	13µM	.	.	.	.
CCNc1nc(N)c(C(=O)c2ccc(Cl)s2)s1	-96	.	13µM	.	.	.	6.5µM	?	?	.
COc1ccc(C(CNC(=O)c2cc(S(=O)(=O)NCc3ccco3)ccc2C)N(C)C)cc1 (stereo not drawn)	.	.	.	.	.	?	/	/	/	/
Cc1nn(-c2cccc(Cl)c2)c2nc(C(F)(F)F)[nH]c(=O)c12	.	.	11.2µM	?	.	29.1µM	6.51µM	8.2µM	2.91µM	.
COC(=O)c1ccccc1NC(=O)Nc1ccc(C(=O)N2CCCC2)cc1	.	.	?	.	.	.	/	/	/	/
COc1ccc(/C=C/C(=O)OCC(=O)c2c(N)n(C)c(=O)n(C)c2=O)c(OC)c1	.	.	.	.	.	.	/	/	/	/
Nc1nnc2c(n1)CCCC2	.	.	.	.	.	.	/	/	/	/
COc1ccc(Nc2nc(C(=O)N(CCO)Cc3ccccc3)cs2)cc1	.	.	.	?	.	?	/	/	/	/
Cc1cc(C)cc(OCc2ccc(C(=O)Nc3ccccc3F)o2)c1	/	.	.	.	/	?	/	/	/	/
CCC(C)Sc1ccc([C@@H]2[C@@H]3C(=O)N(CC)C(=O)[C@@H]3[C@]3(C(=O)OC)CCCCN23)cc1OC (stereo partly drawn)	.	.	?	?	.	?	?	.	.	.
O=C(CNC(=S)N(Cc1ccccc1)Cc1ccccc1F)NCc1ccc(Cl)cc1	-83	.	13µM	?	.	?	13µM	?	?	.
N#Cc1c(-n2ncnc2-c2ccc(Br)cc2)sc2c1CCCCC2	/	.	.	?	/	?	/	/	/	/
Brc1cc2c(cc1CN1CCc3ccccc3C1)OCO2	.	.	?	?	.	?	/	/	/	/
C[C@H](CO)N1C[C@H](C)[C@@H](CN(C)S(=O)(=O)c2ccccc2)Oc2c(NC(=O)Nc3ccc(C(F)(F)F)cc3)cccc2C1=O	?	.	10µM	?	?	16µM	21µM	?	?	.
CN(C)CCCNC(=O)C(=O)Nc1cc2c3c(c1)CCC(=O)N3CCC2	.	.	.	.	.	.	/	/	/	/
Cc1ccc(CNc2nc(NCc3ccccc3)nc3ccsc23)c(C)c1	-88	.	5µM	9.2µM	/	?	?	?	15µM	?
COc1ccc2nc(NC(=O)c3ccco3)sc2c1	.	.	.	?	.	?	/	/	/	/
COC(=O)C1(CC2CC(c3cccc(Br)c3)=NO2)CCN(C(=O)OC(C)(C)C)CC1 (stereo not drawn)	.	.	?	?	.	?	23µM	?	?	.
O=C1N[C@@H](c2ccccc2)COC(=O)[C@@H](Cc2ccc(F)cc2)C/C=C\C[C@@H]1CC(=O)N(CCO)Cc1ccccc1	.	.	12.6µM	14.6µM	.	13µM	16.4µM	?	?	.

Assay outcomes from PubChem BioAssay.
